# Experimental data from ChEMBL document CHEMBL1961873, “Compounds: GSK PKIS; Assays: Nanosyn kinase panel” (2012).
# Assays:
# [1] = molecular target: Mast/stem cell growth factor receptor Kit (Homo sapiens) (UniProt P10721); settings: at 1 µM
# [2] = tested on: Mast/stem cell growth factor receptor Kit (Homo sapiens), P10721 [D816V]; settings: at 0.1 µM
# [3] = tested on: Mast/stem cell growth factor receptor Kit (Homo sapiens), P10721 [D816V]; settings: at 1 µM
# [4] = tested on: Mast/stem cell growth factor receptor Kit (Homo sapiens), P10721 [T670I]; settings: at 0.1 µM
# Chain of Mast/stem cell growth factor receptor Kit (Homo sapiens), P10721 [T670I] (P10721 whole entry T670I): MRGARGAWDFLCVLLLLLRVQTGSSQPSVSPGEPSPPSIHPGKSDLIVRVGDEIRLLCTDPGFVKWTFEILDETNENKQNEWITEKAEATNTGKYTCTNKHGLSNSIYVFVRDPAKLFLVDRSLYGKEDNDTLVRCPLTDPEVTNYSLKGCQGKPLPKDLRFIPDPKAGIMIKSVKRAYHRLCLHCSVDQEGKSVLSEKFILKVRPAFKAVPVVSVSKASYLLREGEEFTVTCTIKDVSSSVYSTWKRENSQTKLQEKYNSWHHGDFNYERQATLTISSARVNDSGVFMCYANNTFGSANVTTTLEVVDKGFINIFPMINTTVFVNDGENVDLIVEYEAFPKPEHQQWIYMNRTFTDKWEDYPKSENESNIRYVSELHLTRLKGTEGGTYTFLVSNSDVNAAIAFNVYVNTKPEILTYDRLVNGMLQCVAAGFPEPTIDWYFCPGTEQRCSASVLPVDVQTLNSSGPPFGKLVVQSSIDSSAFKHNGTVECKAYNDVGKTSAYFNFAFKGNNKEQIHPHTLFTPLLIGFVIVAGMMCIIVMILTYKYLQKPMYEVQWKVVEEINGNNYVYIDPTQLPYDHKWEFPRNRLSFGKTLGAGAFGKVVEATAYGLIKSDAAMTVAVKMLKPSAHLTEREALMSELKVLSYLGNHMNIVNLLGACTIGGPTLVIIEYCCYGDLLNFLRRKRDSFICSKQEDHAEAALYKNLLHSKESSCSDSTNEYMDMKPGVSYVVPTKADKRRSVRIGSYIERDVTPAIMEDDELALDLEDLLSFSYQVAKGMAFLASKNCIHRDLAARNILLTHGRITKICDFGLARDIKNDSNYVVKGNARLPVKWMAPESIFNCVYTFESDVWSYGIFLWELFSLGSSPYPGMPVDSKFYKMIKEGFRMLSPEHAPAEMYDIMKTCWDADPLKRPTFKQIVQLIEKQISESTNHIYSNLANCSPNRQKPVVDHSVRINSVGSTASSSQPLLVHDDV
# [5] = tested on: Mast/stem cell growth factor receptor Kit (Homo sapiens), P10721 [T670I]; settings: at 1 µM
# [6] = tested on: Mast/stem cell growth factor receptor Kit (Homo sapiens), P10721 [V560G]; settings: at 0.1 µM
# Chain of Mast/stem cell growth factor receptor Kit (Homo sapiens), P10721 [V560G] (P10721 whole entry V560G): as the sequence (P10721 whole entry T670I) above, with V560G, I670T counted along it
# [7] = tested on: Mast/stem cell growth factor receptor Kit (Homo sapiens), P10721 [V560G]; settings: at 1 µM
# [8] = molecular target: Tyrosine-protein kinase Lck (Homo sapiens) (UniProt P06239); settings: at 0.1 µM
# Chain of Tyrosine-protein kinase Lck (Homo sapiens) (P06239 2-509 limits assumed): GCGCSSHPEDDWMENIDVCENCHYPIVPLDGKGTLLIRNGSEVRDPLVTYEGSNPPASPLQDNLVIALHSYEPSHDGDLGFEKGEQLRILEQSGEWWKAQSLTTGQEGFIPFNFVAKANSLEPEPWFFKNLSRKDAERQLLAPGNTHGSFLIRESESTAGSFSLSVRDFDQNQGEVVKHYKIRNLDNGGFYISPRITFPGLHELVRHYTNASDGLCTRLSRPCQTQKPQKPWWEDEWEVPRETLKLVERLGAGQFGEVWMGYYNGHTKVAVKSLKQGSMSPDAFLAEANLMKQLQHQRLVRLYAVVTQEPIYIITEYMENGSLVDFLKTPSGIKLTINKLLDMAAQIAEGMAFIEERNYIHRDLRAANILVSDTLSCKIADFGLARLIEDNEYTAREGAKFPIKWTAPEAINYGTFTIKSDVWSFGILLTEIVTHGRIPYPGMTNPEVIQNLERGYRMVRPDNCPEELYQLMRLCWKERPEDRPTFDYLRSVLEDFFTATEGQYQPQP
# [9] = molecular target: Tyrosine-protein kinase Lck (Homo sapiens) (UniProt P06239); settings: at 1 µM
# [10] = molecular target: Leukocyte tyrosine kinase receptor (Homo sapiens) (UniProt P29376); settings: at 0.1 µM
# Chain of Leukocyte tyrosine kinase receptor (Homo sapiens) (P29376 whole entry): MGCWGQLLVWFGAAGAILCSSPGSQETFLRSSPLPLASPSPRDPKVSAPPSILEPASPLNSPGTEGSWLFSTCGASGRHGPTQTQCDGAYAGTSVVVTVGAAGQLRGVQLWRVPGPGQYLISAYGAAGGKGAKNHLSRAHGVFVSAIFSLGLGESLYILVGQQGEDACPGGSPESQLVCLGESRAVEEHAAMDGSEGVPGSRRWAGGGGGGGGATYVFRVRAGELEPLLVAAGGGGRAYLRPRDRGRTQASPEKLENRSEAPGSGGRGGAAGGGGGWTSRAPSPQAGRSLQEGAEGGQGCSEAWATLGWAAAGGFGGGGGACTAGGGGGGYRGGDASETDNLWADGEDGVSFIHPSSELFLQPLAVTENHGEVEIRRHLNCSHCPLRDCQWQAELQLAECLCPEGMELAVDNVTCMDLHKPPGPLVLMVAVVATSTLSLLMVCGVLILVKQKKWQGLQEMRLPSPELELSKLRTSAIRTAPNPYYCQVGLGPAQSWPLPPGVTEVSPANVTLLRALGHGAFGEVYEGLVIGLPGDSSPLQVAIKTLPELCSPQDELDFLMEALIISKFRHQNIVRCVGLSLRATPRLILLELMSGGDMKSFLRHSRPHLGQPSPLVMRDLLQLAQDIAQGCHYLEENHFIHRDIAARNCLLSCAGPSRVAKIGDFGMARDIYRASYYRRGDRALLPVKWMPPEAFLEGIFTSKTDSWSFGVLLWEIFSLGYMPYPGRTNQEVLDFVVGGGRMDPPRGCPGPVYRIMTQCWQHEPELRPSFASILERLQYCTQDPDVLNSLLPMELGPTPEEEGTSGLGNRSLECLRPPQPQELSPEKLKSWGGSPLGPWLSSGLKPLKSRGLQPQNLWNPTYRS
# [11] = molecular target: Leukocyte tyrosine kinase receptor (Homo sapiens) (UniProt P29376); settings: at 1 µM
# [12] = molecular target: Tyrosine-protein kinase Lyn (Homo sapiens) (UniProt P07948); settings: at 0.1 µM
# Chain of Tyrosine-protein kinase Lyn (Homo sapiens) (P07948 2-512 limits assumed): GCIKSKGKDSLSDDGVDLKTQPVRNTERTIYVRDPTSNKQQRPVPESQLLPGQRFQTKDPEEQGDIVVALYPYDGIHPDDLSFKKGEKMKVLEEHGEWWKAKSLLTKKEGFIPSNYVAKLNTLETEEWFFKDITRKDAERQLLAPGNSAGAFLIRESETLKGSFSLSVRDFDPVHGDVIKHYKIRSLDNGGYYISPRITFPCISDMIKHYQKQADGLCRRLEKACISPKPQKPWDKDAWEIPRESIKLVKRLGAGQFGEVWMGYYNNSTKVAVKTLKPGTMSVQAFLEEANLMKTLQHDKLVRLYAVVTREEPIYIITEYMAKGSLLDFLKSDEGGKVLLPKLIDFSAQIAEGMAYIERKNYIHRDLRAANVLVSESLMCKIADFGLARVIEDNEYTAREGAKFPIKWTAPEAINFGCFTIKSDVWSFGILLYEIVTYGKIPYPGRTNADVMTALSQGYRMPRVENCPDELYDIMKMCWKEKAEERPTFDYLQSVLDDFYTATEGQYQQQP
# [13] = molecular target: Tyrosine-protein kinase Lyn (Homo sapiens) (UniProt P07948); settings: at 1 µM
# [14] = molecular target: Tyrosine-protein kinase Lyn (Homo sapiens) (UniProt P07948); settings: at 0.1 µM; remark: listed apart in the source
# [15] = molecular target: Tyrosine-protein kinase Lyn (Homo sapiens) (UniProt P07948); settings: at 1 µM; remark: listed apart in the source
# [16] = molecular target: T1, Tyrosine-protein kinase Mer (Homo sapiens) (UniProt Q12866); settings: at 0.1 µM
# T1 sequence (whole entry): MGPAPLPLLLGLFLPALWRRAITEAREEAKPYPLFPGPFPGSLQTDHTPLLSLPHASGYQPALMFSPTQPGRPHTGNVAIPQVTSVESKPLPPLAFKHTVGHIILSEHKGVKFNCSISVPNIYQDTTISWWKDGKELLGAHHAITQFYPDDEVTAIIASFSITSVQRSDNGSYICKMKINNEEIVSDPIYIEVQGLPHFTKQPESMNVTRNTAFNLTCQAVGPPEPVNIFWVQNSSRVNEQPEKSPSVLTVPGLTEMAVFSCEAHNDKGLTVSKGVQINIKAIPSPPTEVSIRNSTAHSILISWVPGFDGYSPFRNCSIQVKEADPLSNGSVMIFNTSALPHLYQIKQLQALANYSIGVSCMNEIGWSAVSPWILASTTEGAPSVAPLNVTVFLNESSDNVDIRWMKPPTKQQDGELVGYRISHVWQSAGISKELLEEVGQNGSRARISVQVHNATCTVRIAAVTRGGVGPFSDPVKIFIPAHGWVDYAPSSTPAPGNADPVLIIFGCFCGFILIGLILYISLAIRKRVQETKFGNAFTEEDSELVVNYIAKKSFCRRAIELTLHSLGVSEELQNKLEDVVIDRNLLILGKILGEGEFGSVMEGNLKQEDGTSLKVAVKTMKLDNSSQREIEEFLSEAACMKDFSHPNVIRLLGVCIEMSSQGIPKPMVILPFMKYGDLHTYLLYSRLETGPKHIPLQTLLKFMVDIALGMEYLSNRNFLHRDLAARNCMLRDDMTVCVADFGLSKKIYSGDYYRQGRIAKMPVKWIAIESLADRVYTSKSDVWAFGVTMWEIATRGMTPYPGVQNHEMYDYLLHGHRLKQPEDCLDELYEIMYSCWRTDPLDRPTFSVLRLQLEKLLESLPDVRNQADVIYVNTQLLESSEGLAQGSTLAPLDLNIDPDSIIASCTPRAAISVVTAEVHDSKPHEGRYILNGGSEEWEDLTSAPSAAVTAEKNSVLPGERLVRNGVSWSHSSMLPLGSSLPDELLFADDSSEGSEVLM
# [17] = molecular target: T1, Tyrosine-protein kinase Mer (Homo sapiens); settings: at 1 µM
# [18] = molecular target: Hepatocyte growth factor receptor (Homo sapiens) (UniProt P08581); settings: at 0.1 µM
# Chain of Hepatocyte growth factor receptor (Homo sapiens) (P08581 whole entry): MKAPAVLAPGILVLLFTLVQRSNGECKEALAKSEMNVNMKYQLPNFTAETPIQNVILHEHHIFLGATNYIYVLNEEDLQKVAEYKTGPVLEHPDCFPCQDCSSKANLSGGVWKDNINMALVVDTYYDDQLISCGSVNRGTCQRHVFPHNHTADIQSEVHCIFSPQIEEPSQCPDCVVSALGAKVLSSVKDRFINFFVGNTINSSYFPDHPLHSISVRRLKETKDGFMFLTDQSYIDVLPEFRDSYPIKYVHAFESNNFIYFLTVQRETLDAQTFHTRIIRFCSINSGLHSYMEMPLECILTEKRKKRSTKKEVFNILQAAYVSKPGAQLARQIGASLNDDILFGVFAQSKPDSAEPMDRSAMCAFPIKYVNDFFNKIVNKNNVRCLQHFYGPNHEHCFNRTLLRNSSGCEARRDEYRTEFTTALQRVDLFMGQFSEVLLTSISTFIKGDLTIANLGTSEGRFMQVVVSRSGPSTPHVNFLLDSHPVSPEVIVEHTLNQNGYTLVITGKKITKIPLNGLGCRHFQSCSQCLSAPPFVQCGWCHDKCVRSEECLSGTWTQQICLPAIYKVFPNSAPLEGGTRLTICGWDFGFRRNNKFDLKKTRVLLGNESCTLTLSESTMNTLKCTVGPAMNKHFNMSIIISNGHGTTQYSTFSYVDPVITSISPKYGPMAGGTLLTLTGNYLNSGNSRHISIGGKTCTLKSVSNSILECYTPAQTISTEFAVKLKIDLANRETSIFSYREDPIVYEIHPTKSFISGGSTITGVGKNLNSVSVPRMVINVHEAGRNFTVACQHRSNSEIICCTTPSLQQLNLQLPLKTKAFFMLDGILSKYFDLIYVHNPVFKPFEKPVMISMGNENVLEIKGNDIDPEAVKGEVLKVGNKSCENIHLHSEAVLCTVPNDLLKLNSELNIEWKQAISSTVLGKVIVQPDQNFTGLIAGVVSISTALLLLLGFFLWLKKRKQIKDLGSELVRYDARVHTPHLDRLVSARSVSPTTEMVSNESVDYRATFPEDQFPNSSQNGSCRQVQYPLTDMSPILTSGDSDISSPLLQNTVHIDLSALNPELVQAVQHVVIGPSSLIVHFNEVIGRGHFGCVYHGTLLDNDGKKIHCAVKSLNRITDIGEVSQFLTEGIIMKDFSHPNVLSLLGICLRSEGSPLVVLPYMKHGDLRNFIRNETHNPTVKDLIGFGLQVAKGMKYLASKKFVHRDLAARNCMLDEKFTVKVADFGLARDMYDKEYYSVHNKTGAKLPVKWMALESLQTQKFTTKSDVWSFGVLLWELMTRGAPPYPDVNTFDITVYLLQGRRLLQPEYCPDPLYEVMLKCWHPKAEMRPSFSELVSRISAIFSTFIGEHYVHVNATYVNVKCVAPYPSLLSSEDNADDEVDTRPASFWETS
# [19] = molecular target: Hepatocyte growth factor receptor (Homo sapiens) (UniProt P08581); settings: at 1 µM
# [20] = molecular target: T2, Muscle, skeletal receptor tyrosine-protein kinase (Homo sapiens) (UniProt O15146); settings: at 0.1 µM;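 further: values are mean inhibition of MuSK from the GSK PKIS kinase screening panel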
# T2 sequence (whole entry): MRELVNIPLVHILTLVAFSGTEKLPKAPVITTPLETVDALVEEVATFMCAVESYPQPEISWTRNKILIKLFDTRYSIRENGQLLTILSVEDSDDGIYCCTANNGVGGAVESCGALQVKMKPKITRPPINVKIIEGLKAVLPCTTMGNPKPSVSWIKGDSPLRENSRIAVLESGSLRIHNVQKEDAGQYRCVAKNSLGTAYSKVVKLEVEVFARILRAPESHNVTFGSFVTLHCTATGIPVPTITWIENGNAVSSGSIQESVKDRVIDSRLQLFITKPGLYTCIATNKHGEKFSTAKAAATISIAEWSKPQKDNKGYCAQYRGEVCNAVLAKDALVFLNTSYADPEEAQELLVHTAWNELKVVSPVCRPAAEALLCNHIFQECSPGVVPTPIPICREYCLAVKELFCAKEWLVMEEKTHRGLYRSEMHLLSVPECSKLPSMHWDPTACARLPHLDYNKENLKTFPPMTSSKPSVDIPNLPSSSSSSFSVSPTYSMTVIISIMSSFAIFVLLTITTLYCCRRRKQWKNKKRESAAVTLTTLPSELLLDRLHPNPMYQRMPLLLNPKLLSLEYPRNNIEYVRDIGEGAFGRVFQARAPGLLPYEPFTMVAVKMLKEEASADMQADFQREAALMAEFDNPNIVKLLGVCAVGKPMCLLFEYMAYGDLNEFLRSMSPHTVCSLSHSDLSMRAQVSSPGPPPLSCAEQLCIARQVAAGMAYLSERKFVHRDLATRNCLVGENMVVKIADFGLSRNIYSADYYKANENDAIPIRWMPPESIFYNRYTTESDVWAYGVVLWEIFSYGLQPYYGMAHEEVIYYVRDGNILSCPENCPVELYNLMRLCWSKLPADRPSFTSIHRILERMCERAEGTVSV
# Chain of Mast/stem cell growth factor receptor Kit (Homo sapiens), P10721 [D816V] (P10721 whole entry D816V): as the sequence (P10721 whole entry T670I) above, with I670T, D816V counted along it
# Chain of Mast/stem cell growth factor receptor Kit (Homo sapiens) (P10721 whole entry): as the sequence (P10721 whole entry T670I) above, with I670T counted along it
Compound,inhibition [1] [%],inhibition [2] [%],inhibition [3] [%],inhibition [4] [%],inhibition [5] [%],inhibition [6] [%],inhibition [7] [%],inhibition [8] [%],inhibition [9] [%],inhibition [10] [%],inhibition [11] [%],inhibition [12] [%],inhibition [13] [%],inhibition [14] [%],inhibition [15] [%],inhibition [16] [%],inhibition [17] [%],inhibition [18] [%],inhibition [19] [%],inhibition [20] [%]
COC(=O)Nc1nc2cc(Oc3cccc(NC(=O)Nc4cc(C(F)(F)F)ccc4F)c3)ccc2[nH]1,48.2,1.96,-0.67,-2.55,2.17,4.04,38.8,1.15,10.5,0.06,24.9,7.9,45.9,5.64,41.6,-1.21,-0.14,1,0.32,4.58
c1cnn2ncc(-c3ccnc(Nc4ccc5c(c4)OCCO5)n3)c2c1,106,3.21,9.72,49.2,93.3,38.1,83.5,3.28,9.06,6.2,21.9,7.12,12.7,4.02,11,4.03,19.6,3.78,16.8,5.35
NCc1ccc(-c2nc(-c3ccc(Cl)c(O)c3)c(-c3ccncc3)[nH]2)cc1,2.11,1.93,5.11,-0.4,0.77,1.37,6.11,5.93,33,1,1.88,6.73,42.8,4.81,37.1,-0.12,6.1,5.53,14.5,0.08
COc1cc(C=NNc2ncnc3c2cnn3-c2ccccc2)ccc1O,67,2.68,8.84,4.5,37.6,8.24,12.3,19.4,63.9,2.19,6.55,17.1,65.9,13.3,62.8,6.78,34.5,21.5,88.6,7.87
NS(=O)(=O)c1cccc(-c2ccc3c(NC(=O)C4CC4)n[nH]c3c2)c1,0.12,1.16,3.53,-3.61,-1.9,1.03,4.07,-1.55,3.43,0.03,-0.78,1.09,1.65,1.19,1.05,0.89,1.03,-4.06,3.16,0.75
Cc1cc(O)cc(C)c1/C=C/c1cncc(-c2nn[nH]n2)c1,65.5,5.64,3.74,1.04,3.66,-0.1,22.1,1.97,42.5,6.07,27.8,21.9,78.4,17,73.9,2.28,5.61,3.29,8.95,2.58
Fc1cccc(COc2ccc(Nc3ncnc4cc(-c5ccc[nH]5)sc34)cc2Cl)c1,2.05,0.67,1.62,1.82,2.49,0.61,1.53,-1.91,2.29,2.11,9.35,2.95,7.02,1.43,4.65,1.29,5.95,-0.09,4.48,1.3
N#Cc1c(NC(=O)c2cccc3ccccc23)sc2c1CCCC2,0.84,1.1,2.67,2.84,1.87,-1.27,3.59,2.98,4.35,2.58,2.53,4.91,5.68,2.96,3.7,0.86,1.53,3.61,7.33,3.62
CCn1c(-c2nonc2N)nc2cncc(C(=O)N3CCNCC3)c21,7.52,4.16,4.92,2.72,3.08,-3.45,-0.74,3.56,5.67,5.18,5.18,5.29,5.94,1.79,4.29,1.99,2.33,2.94,2.13,3.39
NS(=O)(=O)c1ccc(N/N=C2\C(=O)Nc3ccc(C(=O)NCCc4c[nH]cn4)cc32)cc1,7.76,3.86,6.74,3.65,4,-1.9,3.01,4.09,9.31,5.2,7.32,8.15,15.6,5.07,12.6,0.87,4.99,8.81,12.3,10.8
CCCN1CCC(Oc2cc(Nc3nc(Nc4cccc(F)c4C(N)=O)c4cc[nH]c4n3)c(OC)cc2Cl)CC1,2.77,-2.42,-0.61,-1.82,3.06,5.14,6.37,-0.28,4.94,16.4,68.8,0,2.61,-0.77,1.89,0.64,2.77,-1.41,-2.15,3.31
Cn1cc(C=C2C(=O)Nc3cccnc32)c2ccccc21,52.7,2.87,5.81,2.37,19.8,-1.28,3.99,4.03,25.5,2.72,5.51,6.97,41.8,5.53,36,2.2,16.9,0.96,5.5,3.74
COc1ccc(-c2nn3ncccc3c2-c2ccnc(Nc3ccc(Cl)c(C(F)(F)F)c3)n2)cc1,8.96,0.87,4.92,-0.64,1.14,0.89,-0.17,-0.04,5.83,2.25,2.96,2.95,7.79,2.39,7.64,0.1,0.41,7.55,4.08,2.01
